Screens: PubChem BioAssay, National Center for Advancing Translational Sciences (NCATS)
A selection: hits, their analogues and other compounds. The true share with any hit is near 9.4%.
IMPase inh – IMPase inhibition in cells; CHO-M1 cells, IP1 accumulation, HTRF TR-FRET ratio; inhibition (IP1 accumulation), % at 46.1 µM; 120,000 tested, under 10 active; AID 901; active means well fitted curve in the direction sought with a large enough effect in the signal ratio, not every such curve was filed as active; inconclusive means small, poorly fitted or top-dose-only effect, or a change in a side signal; inactive means no such curve, though single readings can be large or run the other way; the % refers to the signal ratio;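 further: cells stimulated with carbachol in lithium chloride buffer; plate controls were DMSO basal wells for no effect and reference inhibitor wells for full effect; higher means more IMPase inhibition seen as more IP1 and lower FRET ratio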
Target sequence (P97697 whole entry, looked up): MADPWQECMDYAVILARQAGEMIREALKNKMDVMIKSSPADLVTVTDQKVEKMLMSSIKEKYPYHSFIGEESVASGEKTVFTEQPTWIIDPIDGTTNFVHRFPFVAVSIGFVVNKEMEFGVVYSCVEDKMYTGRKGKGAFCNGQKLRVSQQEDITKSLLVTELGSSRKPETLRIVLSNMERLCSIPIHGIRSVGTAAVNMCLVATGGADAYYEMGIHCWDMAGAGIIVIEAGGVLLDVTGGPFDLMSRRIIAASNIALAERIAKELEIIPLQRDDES
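Seeded CHO-M1 cells were dosed with compound at up to 46 uM, stimulated with carbachol for 30 min, then lysed in IP-One detection reagents. Higher IP1 lowers the TR-FRET signal.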
HPGD block – blocks human HPGD enzyme activity. P15428. purified HPGD, NADH fluorescence kinetic, PGE2 substrate. Potency, µM, inactives show at the highest dose activity change, negative = inhibition, hits mostly inhibitors. hit rate 4.3% among 150,000; active means well fitted inhibition curve with a large enough effect, not every such curve was filed as active; inconclusive means small, poorly fitted or top-dose-only effect, or another doubt; inactive means no such curve, though single readings can be large or run the other way; further: potency means the concentration at half of the fitted maximal effect; on the % scale 0 is the no-effect control and ±100 the full control effect
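20 nM HPGD preincubated 15 min at room temperature with compound in 50 mM Tris-HCl pH 8, 0.01% Tween 20. Started with 1 mM NAD+ and 30 uM prostaglandin E2; NADH fluorescence (360/450 nm) read 5 times over 30-s intervals, last minus first.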
HTT aggregate – inhibitors of mutant huntingtin aggregate formation in PC12 cells | hit rate 1.1% among 220,000 | Potency, µM (highest dose often 46.1 µM), for inactives: at the top dose activity change, negative = inhibition, hits mostly inhibitors | PC12 HttQ103-GFP aggregates, Acumen cytometry, 40 h; further: potency means the concentration at half of the fitted maximal effect; on the % scale 0 is the no-effect control and ±100 the full control effect; nearly all actives have a fitted effect of over 60% in size
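Quantitative HTS on tebufenozide-induced (100 nM) PC12 cells stably expressing polyQ103 Huntingtin exon 1–GFP. Reduction of bright GFP aggregates, detected by laser scanning cytometry after lysis, identified actives across the titration.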
ALDH1A1 inh-1 – ALDH1A1 (human) enzyme inhibition; Potency, µM (highest dose often 75.3 µM), without a hit: at the top dose activity, negative = inhibition, actives largely listed as inhibitors; P00352; hit rate 7.3% among 220,000; Purified ALDH1A1, NADH fluorescence, propionaldehyde substrate; AID 1030; active means well fitted inhibition curve with a large enough effect, not every such curve was filed as active; inconclusive means small, poorly fitted or top-dose-only effect, or another doubt; inactive means no such curve, though single readings can be large or run the other way;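 further: potency means the concentration at half of the fitted maximal effect; plate controls were no enzyme wells and a reference inhibitor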
IMPase Li inh – cell-permeable IMPase inhibitors with lithium potentiation. Potency, µM (titrated, usually from 59.4 µM), without a hit: at the top dose activity, negative = IMPase inhibition, most hits filed as inhibitors. hit rate 0.35% among 210,000. CHO-M1 cells, IP1 TR-FRET (IP-One), carbachol + lithium;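 further: IP1 builds up when IMPase is blocked and the TR-FRET signal falls; potency means the concentration at half of the fitted maximal effect; plate controls were basal vehicle for no effect and high inhibitor control for full effect; nearly all actives have a fitted effect of over 50% in size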
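CHO cells stably expressing M1 receptor (2000/well) were cultured 16–30 h, then exposed to compounds with a small lithium addition for 30 min at 37C. IP1 was measured by TR-FRET competition; AC50 from Hill fits.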
HTT cytoprotect – protects HTT-Q103 PC12 cells, measured by ATP | PC12 HTT-Q103 induced, cytoprotection, ATP luminescence, 40 h | Potency, µM (highest dose often 56.4 µM), without a hit: cytoprotection (ATP increase), most hits filed as activators | hit rate 0.14% among 230,000 | AID 1471; further: potency means the concentration at half of the fitted maximal effect; % of control where 0% means no effect; nearly all actives have a fitted effect of over 45% in size
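ATP quantification (ATPlite) reports survival of PC12 cells in which tebufenozide, 100 nM final, switches on Htt exon 1 with 103 glutamines linked to GFP; compounds are titrated.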
ALDH1A1 inh-2 – Inhibits human ALDH1A1, confirmation and counter-screen; shares compounds with ALDH1A1 inh-1; purified ALDH1A1, NADH fluorescence, propionaldehyde/NAD+; Potency, µM (highest dose often 57.1 µM), inactives show at the highest dose activity change, negative = inhibition, most hits filed as inhibitors; hit rate 90% among 90; AID 493210; calls by dose curve
* hit, by the source's call; ? = inconclusive; . = no result given; [ ] = remark or other dose. Unless noted, the call rests on the fitted dose curve; in most records, active means well fitted curve in the direction sought with a large enough effect; inconclusive means small, poorly fitted or top-dose-only effect, or another doubt; inactive means no such curve, though single readings can be large; an effect the other way counts as inactive or inconclusive.

SMILES | IMPase inh | HPGD block | HTT aggregate | ALDH1A1 inh-1 | IMPase Li inh | HTT cytoprotect | ALDH1A1 inh-2
Cc1ccc(Sc2nc3c(c(=O)[nH]c(=O)n3C)n2CCc2ccccc2)cc1 | ? | -14% | -7% | 0.63µM* | 30%[38.3 µM] | 16%[10 µM] | 0.89µM*
COc1ccccc1CN(CC(=O)NCc1ccc2c(c1)OCO2)C(=O)c1ccc2c(c1)OCCO2 | 19 | -1% | 6% | 0.079µM* | 15% | -15%[10 µM] | 0.045µM*
O=C(CN(Cc1ccc(Cl)c(Cl)c1)S(=O)(=O)c1ccccc1)N/N=C\c1ccc2c(c1)OCO2 | 1 | ? | ? | -9% | 30%[38.3 µM] | -68% | .
CC[C@H](C)[C@H](NC(=O)OCC1c2ccccc2-c2ccccc21)C(=O)O | -5 | -3% | . | 0.45µM* | 3% | -45%[1.9 µM] | 1µM*
CCOc1cccc(NC(=O)C2CC(=O)N(C)C(=Nc3cccc(OC)c3)S2)c1 (configuration not stated) | 8 | . | . | . | . | . | .
Cc1cc(NC(=S)Nc2ccccc2)ccc1Br | -15 | -4% | 7% | -1% | -5%[38.3 µM] | 7% | .
